# Reference: PubChem BioAssay AID430 (Sanford-Burnham Center for Chemical Genomics, 2006)
# Out of some 63,000 compounds screened, about 1,100 (1.7%) were called active. The entries come from a sample that favours actives as a whole. Measured potencies and affinities stand elsewhere. Values without a mark were called inactive. Rule as the data show it: active = cytotoxicity above about 50%; inactive = the rest.
# Assay: HPDE-C7 pancreatic duct cell viability loss – fluorescence, HTS (AID 430);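 also: cells exposed to compound for 48 hours before viability readout; 0% = vehicle and 100% = reference cytotoxic drug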
# Conditions: HPDE-C7 pancreatic duct cells viability, at 10 µM, stronger effect = higher value
row,Compound,cytotoxicity
1,CCOC(=O)c1[nH]c(C)c(C(=O)Nc2ccccc2C)c1C,52.4% (active)
2,CCN1CCN(c2ncc3c(n2)CC(c2cc(OC)c(OC)c(OC)c2)CC3=O)CC1 (stereo unspecified),58.9% (active)
3,Cc1onc(-c2ccccc2)c1C(=O)Nc1cccc2nsnc12,-11.7%
4,CC1(C)CC(=O)C=C(Nc2cccc(O)c2)C1,1.7%
5,CN(Cc1cnn(C)c1)C(=O)c1cc2ccccc2oc1=O,-0.7%
6,CN(C)CCCN1c2ccccc2Sc2ccccc21,13.7%
7,CC(=O)c1cnc2cc(-c3ccccc3)nn2c1C,-20.8%
8,COc1cc(NCCCC(C)N)c2ncccc2c1 (stereo unspecified),-12.1%
9,COc1ccc2nc(SCC(N)=O)[nH]c2c1,-19.2%
10,COc1ccc(C(=O)NC2CCN(C(=O)NC3CCCCC3)CC2)cc1,-6.7%
11,CCOC(=O)Cn1c(=O)oc2cc(S(=O)(=O)N3CCCc4ccccc43)ccc21,3.6%
12,Cc1ccc(C)c(N2CCN(C(c3ccncc3)c3nnnn3Cc3ccccc3)CC2)c1 (stereo unspecified),27.4%
13,O=C(NC1CCCCC1)c1ccc(S(=O)(=O)NCc2ccco2)cc1,-1.9%
14,N#Cc1nc(-c2ccc(OCc3ccc(Cl)cc3)cc2)oc1NCc1cccnc1,53.4% (active)
15,COC(=O)C1=C(C)NC(=O)CC1c1ccc(C(=O)OC)cc1 (stereo unspecified),5.9%
16,COC(=O)c1ccc(C(=O)OC)nc1,-18.5%
17,COc1ccc(Oc2c(-c3ccc(O)cc3O)n[nH]c2C)cc1,26.3%
18,CCCC(N)CCCCCC(=O)O (stereo unspecified),-2.3%
19,CCN(CC)CCCNC(=O)Cn1ncc2c(=O)oc3ccc(C)cc3c21,1.6%
20,COc1cccc(C2=NOC(C(=O)NCc3ccccn3)C2)c1 (stereo unspecified),-11.7%
21,COc1ccc(OC)c(C2CC(=O)NC(SC)=C2C#N)c1 (stereo unspecified),-2.9%
22,COc1cccc(-c2nc(=S)c3c(n2Cc2ccco2)CCCC3)c1,-22.8%
23,COc1cc(C(=O)N2CCN(c3cccc(C)c3C)CC2)cc(OC)c1OC,67.4% (active)
24,Nc1c(C(=O)NC2CCCCC2)c2nc3ccccc3nc2n1/N=C/c1ccco1,5.1%
25,CCCC(c1nnnn1C(C)(C)CC)N(Cc1ccco1)Cc1cc2ccc(OC)cc2[nH]c1=O (stereo unspecified),72.9% (active)
26,COC(=O)c1ccc(/C(O)=C(\C#N)c2nc3ccccc3s2)cc1,58.4% (active)
